LDHA inh – qHTS assay for inhibitors of human lactate dehydrogenase; activity change, % (values are at about 110 or 230 µM); 0.15% of 480,000 active; AID 1347041, 2019; purified LDHA, NADH/diaphorase-resazurin fluorescence; hits give low values; L-lactate dehydrogenase A chain (Homo sapiens), P00338; in the data active = activity change below about -30%; inconclusive = mostly about -25% to -30%
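Enzyme activity of human lactate dehydrogenase 5 (2 nM; 0.06 mM NADH, 0.2 mM pyruvate, 5 min, RT) is measured via a resazurin/diaphorase fluorescence readout of residual NADH.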
PTHR1 agonist – qHTS for PTHR1 Agonists: Primary Screen | Parathyroid hormone/parathyroid hormone-related peptide receptor (Homo sapiens), Q03431 | HEK293 GP2 PTHR1 cells, GloSensor cAMP luminescence, 1 h | Potency, µM (highest dose often 115 µM), actives largely listed as activators | 0.075% of 410,000 active | AID 743266, 2014; note: nearly all actives have a fitted effect of over 55% in size
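HEK-293-derived GP2 cells expressing PTHR1 and a GloSensor cAMP reporter, 3,000/well, plated overnight, given luciferin plus IBMX (each 0.5 mM as added) for 1 h at 37 °C, then compound for 1 h at 37 °C. Luminescence was read after 15 min at room temperature.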
RGS4 inh – Inhibitors of Regulator of G Protein Signaling (RGS) 4: qHTS. Regulator of G-protein signaling 4 (Homo sapiens), P49798. Transcreener GDP fluorescence polarization, RGS4-accelerated GTP hydrolysis. Potency, µM (doses to about 114 µM), hits mostly inhibitors. 0.039% of 390,000 active; note: nearly all actives have a fitted effect of over 75% in size
Target sequence (P49798 whole entry, looked up): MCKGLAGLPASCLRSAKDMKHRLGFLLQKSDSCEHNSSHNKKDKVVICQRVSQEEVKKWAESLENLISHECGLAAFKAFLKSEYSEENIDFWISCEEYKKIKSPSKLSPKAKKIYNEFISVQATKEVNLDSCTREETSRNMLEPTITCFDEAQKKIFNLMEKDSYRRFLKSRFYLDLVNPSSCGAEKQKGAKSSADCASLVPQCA
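MLSMR compounds (23 nl, pin-transferred) preincubated 10 min at room temperature with a 500nM (2x) first reagent, then RGS4 at 900nM (2x) plus Transcreener GDP mix added; fluorescence polarization (620/688 nm) read before and after 90 min at 30 °C.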
BRCA1 expr up – qHTS Assay to Identify Small Molecule Activators of BRCA1 Expression. AID 624202, 2012. MCF7-BRCA1-FFLuc reporter, luminescence, 48 h; response scale: scaled: vehicle 0%, 10 µM genistein 100%. Potency, µM (highest dose often 46.1 µM), actives largely listed as activators. 1.1% of 380,000 active; note: nearly all actives have a fitted effect of over 80% in size
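Reporter cells (MCF7, BRCA1 promoter-firefly luciferase) received library compounds across a concentration series for 48 h. End-point luminescence was measured and concentration-effect curves derived after normalization.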
p53 reactivator – qHTS assay for re-activators of p53 using a Luc reporter; H1299 p53-A138V BP100-luciferase reporter, luminescence, 24 h; Potency, µM (titrated, usually from 92.2 µM), most hits filed as activators; 0.063% of 320,000 active; note: nearly all actives have a fitted effect of over 45% in size
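H1299 (p53-null), stable ts p53-A138V + BP100-Luc; 1000 cells/well, Opti-MEM/10% FBS; cpd 4 pt, 1:5; 24 h, 37 deg C, 5% CO2; detection reagent 10 min RT; luminescence.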
A number is an active result; – = inactive; ? = inconclusive; · = no result given; ! = repeats disagree; [ ] = remark or other dose. Rows were chosen to be rich in hits. Some 1.1% of all compounds tested hit in one or more screens of this group. Unless noted, calls come from the whole dose curve; as a rule, active = well fitted curve in the direction sought with a large enough effect; inconclusive = small, poorly fitted or top-dose-only effect, or another doubt; inactive = no such curve, though single readings can be large; an effect the other way counts as inactive or inconclusive.

SMILES	LDHA inh	PTHR1 agonist	RGS4 inh	BRCA1 expr up	p53 reactivator
Cc1ccc(Nc2n[nH]c(C)c2[N+](=O)[O-])cc1C	–	–	–	?	22µM
CNC(=O)c1c(Br)cnn1-c1ccc(C)cc1	–	–	–	?	–
CC(=O)Nc1sc2c(c1-c1ccc3c(c1)OCCCO3)CCNC2	–	·	·	·	·
Cc1ccc2c(C)c(C(=O)Nc3nc(-c4ccc(C)s4)ns3)oc2c1	-33	·	·	·	·
O=C(Nc1cccnc1)c1cc2c(ccc3ccccc32)o1	–	–	–	13µM	·
Clc1nnc(-c2ccccc2)n1C1CC1	–	·	·	·	·
CCN(CC)c1nc(C)nc2c1cnn2CCc1ccccc1	–	–	–	8.91µM	–
O=C(N/N=C/c1ccc2c(c1)OCO2)c1ccc(Br)o1	–	–	–	5.6µM	3.2µM
CCCc1cc2c(=O)c(-c3ccccn3)coc2cc1OC	–	–	–	5.6µM	?
CN(C)CCCNCC(=O)c1c(-c2ccccc2)n(C)c2ccccc12	-37	–	–	–	–
c1cncc(-c2noc(C34CC5CC(CC(C5)C3)C4)n2)c1	–	–	–	13µM	?
COc1ccc(-c2nn3c(CN4CCOCC4)nnc3s2)c(OC)c1	–	·	·	·	·
O=C(Nc1ccc2oc(-c3cccc4ccccc34)nc2c1)c1ncn[nH]1	–	–	–	2.2µM	–
Cc1ccc(-c2nc(C(=O)N3CCN(C(C#N)c4ccc(F)cc4)CC3)cs2)cc1 (configuration not stated)	–	·	·	·	·
CC(C)NCCCOc1ccc(C(C)(C)c2ccccc2)cc1	-32	–	–	–	–
COc1cccc2oc3cc(C#Cc4ccccn4)ccc3c(=O)c12	–	–	–	8.9µM	–
CC1(C)CC(=O)C2=C(C1)N(c1ccccc1F)C(=O)CC2c1ccc(Cl)cc1 (configuration not stated)	–	·	·	·	·
O=C(CCC1NC(=O)c2ccccc2NC1=O)NC1CCCCCCC1 (configuration not stated)	–	·	·	·	·
CCCCCCOc1ccccc1/C=N/N=C(N)N	–	·	·	·	·
COc1ccccc1NC(=O)Nc1ccc2c(c1)CCC2	–	–	–	2.8µM	?
CCOC(=O)c1ccc2[nH]c(C)c(C)c2c1	–	–	–	12.6µM	·
Cc1ccc(-c2nc(CSc3nnnn3CC(C)C)co2)c(C)c1	–	·	·	·	·
O=C(OCc1ccc(F)cc1Br)c1ccc(CN2CCCC2=O)cc1	–	·	·	·	·
Cc1ccc2c(c1)N=C(c1ccccc1)CC(C(Cl)Cl)=N2	–	–	–	–	–
COc1ccc(C(=O)COC(=O)Cc2ccc(Cl)cc2Cl)cc1	–	·	·	·	·
SMILES	LDHA inh	PTHR1 agonist	RGS4 inh	BRCA1 expr up	p53 reactivator
COc1cccc2sc3cc(NCCCN4CCOCC4)ccc3c(=O)c12	–	–	–	10µM	–
CN1CCC[C@H]1CCNc1ccc2c(=O)c3ccccc3n(C)c2c1	–	–	?	?	·
c1ccc(CCc2nc3ccccc3[nH]2)cc1	–	–	–	6.3µM	–
CC(C)Cn1c(COc2ccccc2Cl)n[nH]c1=S	–	·	·	·	·
CCOC(=O)c1c(C)[nH]c(/C(C)=N/NC(=O)c2cccnc2)c1C	–	–	·	–	·
COc1ccc(-c2noc(Cc3cccs3)n2)cc1	–	–	–	13µM	?
Cn1cccc1C(=O)C(=O)Nc1cc(Cl)cc(Cl)c1	–	–	–[11.4 µM]	–	–
Cc1cccc(-c2nc(C#N)c(NCc3ccc4c(c3)OCO4)o2)c1	–	·	·	·	·
COc1ccc(C(=O)NCC2OCCc3ccccc32)c(O)c1 (configuration not stated)	–	–	–	11µM	–
COc1ccc(-c2csc(Nc3ncccc3C)n2)cc1	–	–	–	?	45µM
O=[N+]([O-])c1ccc2nc(N3CCCC3)sc2c1	–	–	–	8.91µM	?
COc1ccc(C(=O)NC2=NCCS2)cc1	–	–	–	3.2µM	–
CNc1c(NC(=O)c2ccc(OC)c(Br)c2)c(=O)oc2ccccc12	–	·	·	·	·
O=C(Nc1nccs1)c1ccc(-c2ccc([N+](=O)[O-])cc2)o1	–	–	?	3.2µM	–
N#Cc1ccc(S(=O)(=O)N2CCC(C(=O)N3CCCC3c3ccc4c(c3)OCCO4)CC2)cc1 (configuration not stated)	–	·	·	·	·
O=C(NCc1ccc2c(c1)OCO2)c1ccc(-c2csc(C3CC3)n2)cc1	–	·	·	·	·
COc1cccc(C(=O)NC2=NCCS2)c1OC	–	–	–	13µM	?
Cc1cc(C)c(S(=O)(=O)Nc2ccc3oc(C)nc3c2)c(C)c1	–	·	·	·	·
CCc1nc2ccccc2c(NC(=O)CN2CCN(c3ccccc3)CC2)c1C	–	·	·	·	·
COc1ccc(/C=N/Nc2ncc(Br)cn2)c(OC)c1	–	–	–	10µM	?
O=C(Nc1ccccc1)c1cc2ccccc2o1	–	–	–	–	?
CC(=O)N(C)c1ccc(NC(=O)Nc2ccc(Cl)cc2)cc1	–	–	–	11µM	·
COC(=O)c1cccc(NC(=O)CCc2ccccc2)c1	–	–	–	7.9µM	–
COc1cccc(-c2nc(-c3ccc4c(c3)NC(=O)CO4)cs2)c1	–	–	–	10µM	–
O=S(=O)(c1cccs1)N1CCCc2cccc(O)c21	–	–	–	13µM	?
SMILES	LDHA inh	PTHR1 agonist	RGS4 inh	BRCA1 expr up	p53 reactivator
N#Cc1nc(-c2ccc(Cl)cc2)oc1NCc1ccc(Cl)cc1	–	·	·	·	·
O=C(Nc1ccc2c(c1)OCO2)Nc1ccc2c(c1)OCO2	–	–	–	?	–
COc1ccc(-n2c(=O)c(C#N)cc3c(=O)n4cccc(C)c4nc32)c(OC)c1	–	·	·	·	·
CC(=O)c1cccc(OCc2cc(C(=O)N(C)CCc3cnn(C)c3)no2)c1	–	–	–	–	–
O=C(Nc1nccs1)c1ccc(COc2ccccc2)o1	–	–	–	5.6µM	?
Cc1cc(/C=N/NC(=O)c2ccccn2)c(C)n1-c1cccc([N+](=O)[O-])c1	–	–	–	10µM	–
CCOC(=O)C1CCN(C(=O)Nc2ccc(OC(F)(F)F)cc2)CC1	–	–	–	13µM	–
COc1ccc(/C=C/c2cc(C(=O)O)c3ccccc3n2)cc1OC	–	·	·	·	·
CCc1ccc(NC(=O)c2nc3ccccc3nc2N2CCN(C)CC2)cc1	–	·	·	·	·
O=c1c2ccccc2oc2cc(NCCCN3CCOCC3)ccc12	–	–	–	5.6µM	·
COc1ccccc1OCCn1c(=O)sc2ccccc21	–	–	–	–	–
Fc1ccc(N/N=C/c2ccccc2Br)c(F)c1	–	·	·	·	·
COC(=O)c1ccc(F)c(NC(=O)CCc2c(C)nc(C)[nH]c2=O)c1	–	·	·	·	·
CCN(C(=O)c1cccs1)c1nc(-c2ccc(OC)cc2)cs1	–	–	–	13µM	–

Screening data as filed in PubChem BioAssay.
